# Laboratory results published in the supplement of paper PMC12350171.
# Counter-ions that a name gives are not always drawn. A number with no mark means an inactive call.
# Columns and labels:
# Details in all cases: 20 µM
# [1] = system: Salmonella enterica typhimurium; assay: growth AUC normalised to DMSO control (fraction of control); higher = less growth inhibition, active = hit call of the paper
# Procedure, shortened: (§1)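 For the AUC endpoint, growth curves were integrated by the trapezoidal rule up to the exponential-to-stationary transition and normalised to DMSO controls on the same plate. The curves came from OD578 readings taken hourly for 24 h, in three biological replicates. Pathogens had been passaged anaerobically twice and inoculated at an OD578 of 0.01 into pre-reduced mGAM plates carrying 20 μM compound and 1% DMSO, sealed with breathable membranes. Medium for Haemophilus parainfluenzae also contained hemin and NAD.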
# Shigella flexneri = assay: as above
# Procedure, shortened: as §1
# Vibrio cholerae = assay: as above
# Procedure, shortened: as §1
# [2] = system: Yersinia pseudotuberculosis; assay: as above
# Procedure, shortened: as §1
# P. vulgatus RND KO = assay: growth AUC normalised to DMSO control (median) (fraction of control); higher = less growth inhibition, active = hit call of the paper
# Procedure, shortened: (§2)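 Anaerobic growth was tracked hourly at OD578 for 24 h in 96-well plates of mGAM seeded at OD578 0.01 with each approved-drug library compound at 20 μM and 1% DMSO. Strains had first been passaged twice overnight without oxygen. Three biological replicates were run. The reported median is the area under the curve, calculated by the trapezoidal rule on curves truncated at entry into stationary phase and normalised to vehicle wells on the same plate.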
# P. vulgatus WT = assay: as above
# Procedure, shortened: as §2
# [3] = system: S. enterica typhimurium WT; assay: as above
# Procedure, shortened: as §2
# [4] = system: S. enterica typhimurium tolC KO; assay: as above
# Procedure, shortened: as §2
# 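Throughout, for growth AUC normalised to DMSO control (median): active when median AUC fell below 0.1.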
Structure (SMILES),growth AUC normalised to DMSO control [1],growth AUC normalised to DMSO control (Shigella flexneri),growth AUC normalised to DMSO control (Vibrio cholerae),growth AUC normalised to DMSO control [2],growth AUC normalised to DMSO control (P. vulgatus RND KO),growth AUC normalised to DMSO control (P. vulgatus WT),growth AUC normalised to DMSO control [3],growth AUC normalised to DMSO control [4]
CC(=O)Oc1ccccc1C(=O)O [Acetylsalicylic acid],1.04,1.04,1.09,1.02,1.01,1.01,1.01,1.01
CCN1CCC[C@H]1CNC(=O)c1c(O)c(Cl)cc(Cl)c1OC [Raclopride],1,0.983,0.985,0.951,1.04,1.04,0.994,1
O=C(O)Cc1cc(I)c(Oc2ccc(O)c(I)c2)c(I)c1 [Tiratricol],0.971,0.949,0.919,0.984,0.817,0.824,1.01,0.993
N=C(N)NC(=O)c1nc(Cl)c(N)nc1N [Amiloride hydrochloride dihydrate],1.01,1.01,1.04,1.02,1.03,1.04,0.982,0.996
CC=C(C)C(=O)OC1C(OC(C)=O)C2(CO)C(O)CC3(C)C(=CCC4C5(C)CCC(OC6OC(C(=O)O)C(OC7OC(CO)C(O)C(O)C7O)C(O)C6OC6OC(CO)C(O)C(O)C6O)C(C)(CO)C5CCC43C)C2CC1(C)C (stereo not drawn) [Beta-Escin],0.997,1,0.995,0.999,0.998,0.981,0.977,1
NNCCc1ccccc1 [Phenelzine sulfate],1.03,1.05,1.03,1.02,1.1,1.16,0.994,0.955
Cn1cnc([N+](=O)[O-])c1Sc1ncnc2[nH]cnc12 [Azathioprine],1,0.992,1.01,1.01,0.955,0.92,1.02,0.998
Cc1c(OCC(F)(F)F)ccnc1C[S+]([O-])c1nc2ccccc2[nH]1 (stereo not given) [Lansoprazole],1,1,0.941,0.994,0.984,0.973,1,0.852
CN(C)CCOC(C)(c1ccccc1)c1ccccn1 (stereo not given) [Doxylamine succinate],0.982,1.01,1,0.996,0.981,0.993,0.986,0.999
CC(C)(O)c1ccccc1CC[C@@H](SCC1(CC(=O)O)CC1)c1cccc(/C=C/c2ccc3ccc(Cl)cc3n2)c1 [Montelukast],1.02,1.04,1.05,1.01,0.911,0.875,1,1
CO/N=C(\C(=O)N[C@@H]1C(=O)N2C(C(=O)O)=C(COC(C)=O)CS[C@H]12)c1csc(N)n1 [Cefotaxime sodium salt],0.00568 (active),0.0409 (active),0.0691 (active),0.0555 (active),0.00835 (active),0.0141 (active),0.00974 (active),0.00366 (active)
N=C(N)NCC1COC2(CCCCC2)O1 (stereo not given) [Guanadrel sulfate],0.979,0.964,0.983,0.985,0.965,0.969,0.994,0.99
CCC(=O)O[C@]1(C(=O)SCF)[C@H](C)C[C@H]2[C@@H]3C[C@H](F)C4=CC(=O)C=C[C@]4(C)[C@@]3(F)[C@@H](O)C[C@@]21C [Fluticasone propionate],0.996,1.01,1,1,0.998,0.988,0.993,0.998
Cc1cn[nH]c1 [Fomepizole],0.996,0.992,0.977,0.996,0.978,0.985,0.993,0.997
Nc1ncnc2c1ncn2C1OC(COP(=O)(O)O)C(O)C1O (stereo not given) [Adenosine 5'-monophosphate monohydrate],0.999,0.986,0.981,1,0.977,0.984,0.992,0.995
N=C(N)N1CCc2ccccc2C1 [Debrisoquin sulfate],0.995,0.975,1.01,1.01,1.02,1.01,1,1
COc1ccc2cc(CCC(C)=O)ccc2c1 [Nabumetone],1.03,0.998,0.929,0.999,0.99,1,1,0.963
Cc1c(Cl)cccc1Nc1ncccc1C(=O)O [Clonixin lysinate],1,0.989,0.94,1,0.979,1,1.02,0.954
CN(N=O)C(=O)N[C@H]1C(O)O[C@H](CO)[C@@H](O)[C@@H]1O (mixture of isomers) [Streptozotocin],0.659 (active),0.0254 (active),0.141 (active),0.0388 (active),0.0955 (active),0.0778 (active),0.725,0.694
Cc1cn([C@H]2C=C[C@@H](CO)O2)c(=O)[nH]c1=O [Stavudine],1.01,1.03,1.03,0.992,1,1.05,1.03,1.02
N=C(N)NC(=O)Cc1c(Cl)cccc1Cl [Guanfacine hydrochloride],0.983,0.971,1.02,0.988,1.02,1.04,0.989,0.966
C[C@]12CC[C@@H]3c4ccc(OS(=O)(=O)O)cc4CC[C@H]3[C@@H]1CCC2=O [Estropipate piperazine salt],0.985,0.974,0.991,0.965,0.987,0.983,0.997,0.996
Nc1ccn([C@@H]2CS[C@H](CO)O2)c(=O)n1 [Lamivudine],0.98,0.986,0.995,1.01,1,1.02,1,0.992
CC(=O)Oc1cccc2c1C(=O)c1c(OC(C)=O)cc(C(=O)O)cc1C2=O [Diacerein],1,0.997,0.784 (active),1.01,0.0327 (active),0.324,0.995,0.38
Cc1c(NC(C)C)c(=O)n(-c2ccccc2)n1C [Isopyrin hydrochloride],1.02,1.01,1.02,0.982,1.02,1.06,1,1.01
CN(C)CCCC1(c2ccc(F)cc2)OCc2cc(C#N)ccc21 (stereo not given) [Citalopram hydrobromide],0.998,0.994,1,1.01,1.02,0.982,1,0.991
CN(C)C(=N)NC(=N)N [Metformin hydrochloride],1,1.01,1.02,0.983,1.01,0.996,1,1
CCOCCn1c(N2CCCN(C)CC2)nc2ccccc21 [Emedastine difumarate],0.995,0.997,0.992,0.996,1.03,1.05,1,0.989
CC(C)(Oc1ccc(C2CC2(Cl)Cl)cc1)C(=O)O (stereo not given) [Ciprofibrate],1.01,0.998,0.997,0.995,0.973,0.961,0.992,0.993
COc1ccccc1OCC(O)COC(N)=O (stereo not given) [Methocarbamol],0.986,0.981,0.94,0.979,0.993,1.03,1,1
